Hits are enriched below; roughly 27% of the tested compounds scored in any of these assays.
CYP2C19 activ: activators of human cytochrome P450 2C19. AID 1025. recombinant CYP2C19, luciferin-H EGE luminescence; active compounds read high; 0 = fully inhibited enzyme, 1 = untreated enzyme. P33261. 96,000 tested, under 10 active. activation factor at 5 µM;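 active means activation factor of at least 2 at 5 µM in the primary screen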
CYP2C9 activ: activators of human CYP2C9; P11712; 96,000 compounds, 1.4% hits; recombinant CYP2C9, luciferin-H conversion, luminescence; active compounds read high; factor 1 = untreated enzyme, 0 = blocked; activation factor at 5 µM;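 active means activation factor of 2 or more for CYP2C9 at a 5 µM dose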
Cav32 inh: human Cav3.2 channel inhibition, primary screen; Cav3.2-expressing cells, Fluo-4 calcium fluorescence FDSS; active compounds read low; B-score at 10 µM; 100,000 compounds, 4% hits; AID 449739;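 active means single-dose well whose peak fluorescence ratio is a statistical outlier from its plate by either plate-standardised score or position-corrected B-score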
CYP2C19 inh: inhibitors of human CYP2C19; AID 778; 96,000 compounds, 21% hits; inhibition, % at 5 µM; CYP2C19 Supersomes, luciferin-H EGE luminescence, 30 min;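 active means CYP2C19 inhibition above a set limit at 5 µM in the primary screen, cut at about 50% in these data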
PTK2B oligo ant: Pyk2 (human) oligomerization antagonism. Q293 cells, Pyk2 FERM NanoBiT luminescence; active compounds read low. z-score (the deposit names both 25 µM and 10 µM). 99,000 compounds, 0.83% hits;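 active means Z-score of -3 or lower, scaled per plate to the spread of control and sample wells; inactive means z-score above -3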;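 further: negative z-score means lost luminescence so less FERM oligomerization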
CYP2C9 inh: inhibitors of human CYP2C9; P11712; CYP2C9 Supersomes, luciferin-H conversion, luminescence; inhibition, % at 5 µM; 96,000 compounds, 20% hits;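 active means blocking of liver enzyme CYP2C9 beyond about 50% at 5 µM, limit read from the data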
Numbers stand for hits; 0 = inactive; - = not tested or not shown.

SMILES | CYP2C19 activ | CYP2C9 activ | Cav32 inh | CYP2C19 inh | PTK2B oligo ant | CYP2C9 inh
CON(c1nc(N(C)C)nc(N(C)C)n1)S(=O)(=O)c1ccccc1Cl | 0 | 0 | 0 | 0 | 0 | 0
CC(=O)c1ccc2c3c(cccc13)CC2 | 0 | 3.6 | 0 | 0 | 0 | 0
NS(=O)(=O)c1ccc(CCNC(=O)COC(=O)C2CCCN2C(=O)c2cccs2)cc1 (configuration not stated) | 0 | 0 | 0 | 75.4 | 0 | 0
O=S(=O)(Nc1nc2ccccc2[nH]1)c1ccc2ccccc2c1 | 0 | 0 | 0 | 74.4 | 0 | 0
Cc1ccc(S(=O)(=O)N2CCCC2C(=O)Nc2cc(C)on2)cc1 (configuration not stated) | 0 | 0 | 0 | 0 | 0 | 0
COc1ccc(CNC(=O)CN(CC2CCCO2)C(=O)CNS(=O)(=O)c2ccc(F)cc2)cc1 (configuration not stated) | 0 | 0 | -6.2 | 0 | 0 | 0
COc1ccc(-c2c(C#N)c(SCc3c(C)noc3C)nc3c2C(=O)CC(C)(C)C3)cc1 | 0 | 0 | - | 0 | 0 | 0
CSc1ccccc1-n1nnnc1SCc1ccccc1 | 0 | 0 | 0 | 87 | 0 | 66
Cc1cc(Cl)ccc1OCC(=O)NCCC(=O)O | 0 | 0 | - | 0 | 0 | 0
CNCc1ccccc1Sc1ccc(OC)c(OC)c1 | 0 | 0 | 0 | 57.7 | 0 | 0
N#CC1=C2SCC(O)(c3ccccc3)N2C(=O)CC1c1ccccc1 (configuration not stated) | 0 | 0 | 0 | 98 | 0 | 99
CSCCC(C(=O)O)N1C(=O)c2ccc(C(=O)O)cc2C1=O (configuration not stated) | 0 | 0 | 0 | 87 | 0 | 0
COc1ccc(NC(=O)c2cc(=O)c3ccccc3o2)cn1 | 0 | 0 | 0 | 0 | 0 | 0
COc1cc(/C=C/C(=O)NCCn2c(C)cc3ccccc32)cc(OC)c1OC | - | - | 0 | - | - | -
COCCn1c(N2CCN(c3ccc(OC)cc3)CC2)nc2c1c(=O)n(C)c(=O)n2C | 0 | 0 | 0 | 0 | 0 | 59.2
Cn1cnnc1SCC(=O)Nc1ccc2nc(SCc3ccccc3Cl)sc2c1 | - | - | 0 | - | 0 | -
CCn1c(SCC(=O)Nc2ccc3c(c2)OCO3)nc2c(c1=O)SC(C)C2 (configuration not stated) | 0 | 0 | 0 | 69 | - | 84
C=C(C)CSc1nc2c(c(=O)[nH]c(=O)n2C)n1CCC(C)C | 0 | 0 | 0 | 0 | - | 70.5
COc1ccc(CNCCC(c2ccccc2)c2ccc3c(c2)OCO3)cc1 (configuration not stated) | 0 | 0 | - | 79 | 0 | 0
COC(=O)c1cccc(NS(=O)(=O)c2cccs2)c1C | 0 | 0 | 0 | 0 | 0 | 74
Cc1ccc(SCCC(=O)N2CCCC2)cc1 | 0 | 0 | 0 | 90 | 0 | 0
CC1(O)C(=O)C=C2C=C(c3ccc(C#N)cc3)OC=C2C1=O (configuration not stated) | - | - | 0 | - | - | -
CC(C)[C@H](NC(=O)c1ccco1)C(=O)OCC(=O)N1CCc2ccccc21 | 0 | 0 | 0 | 0 | 0 | 86.8
COc1ccc(-n2ncc3c(SCC(=O)N4CCN(c5ccccc5OC)CC4)ncnc32)cc1 | - | - | - | - | 0 | -
CCOC(=O)c1c(NC(=O)CSc2nnc(-c3ccncc3)n2Cc2ccco2)sc(C(C)=O)c1C | - | - | - | - | 0 | -
SMILES | CYP2C19 activ | CYP2C9 activ | Cav32 inh | CYP2C19 inh | PTK2B oligo ant | CYP2C9 inh
COc1cc(S(=O)(=O)NCCCN2CCOCC2)ccc1Cl | 0 | 2.4 | 0 | 75 | 0 | 0
Brc1c(CSc2nncn2-c2ccccc2)nc2sccn12 | 0 | 0 | 0 | 0 | 0 | 0
CC(C)OCCCNC(=O)CCSc1ccc(Cl)cc1 | 0 | 0 | 0 | 63 | 0 | 78
COc1ccc(OC)c(/C=N\NC(=O)CSc2nnc(CCCc3ccc(OC)c(C)c3)o2)c1 | 0 | 0 | 0 | 64 | 0 | 70
CCOC(=O)Nc1c(C(=O)OC)[nH]c2cccc(OC)c12 | 0 | 0 | 0 | 0 | 0 | 0
C=C1CCN([C@@H](C)C(=O)NCc2ccc(OC)cc2)S(=O)(=O)c2ccccc21 | - | - | 0 | - | - | -
COc1ccc(C2/C=C\CN(C(=O)C3CCCC3)[C@H](Cc3ccccc3)C(=O)N2Cc2ccc(F)cc2)cc1 (some centres not stated) | - | - | 0 | - | - | -
CCCc1cc(=O)n2[nH]c(CCc3ccccc3)nc2n1 | 0 | 0 | 0 | 0 | 0 | 52.2
CN(C)S(=O)(=O)Oc1ccccc1C(=O)Nc1cccc(C(F)(F)F)c1 | 0 | 0 | 0 | 86 | 0 | 0
CCOc1ccc(Br)cc1S(=O)(=O)N1CCCC1 | - | - | 0 | - | 0 | -
Cc1cc(C(=O)NCCCn2ccnc2)cs1 | 0 | 0 | 0 | 88 | 0 | 66
